In general, inhibition refers to the relative decrease from the control value, in per cent.

What all share (format): functional
Assay [1] has as its target Solute carrier family 2, facilitated glucose transporter member 1 (Homo sapiens) (UniProt P11166). As to the kind of experiment: ST_JUDE_LEISH: Cytotoxicity at 2uM final concentration against transgenic Leishmania Mexicana promastigotes LmGLUT1 that are glucose transport deficient and complemented with the human glucose transporter GLUT1. Activity is measured by DNA content using SYBR green in vitro.

In assay [2] the target is Hexose transporter 1 (Plasmodium falciparum) (UniProt O97467). Put plainly: ST_JUDE_LEISH: Cytotoxicity at 2uM final concentration against transgenic Leishmania Mexicana promastigotes LmPfHT that are glucose transport deficient and complemented with the Plasmodium falciparum hexose transporter. Activity is measured by DNA content using SYBR green in vitro.
Assay [3] has as its target Glucose transporter (Leishmania mexicana) (UniProt O61059). As to the kind of experiment: ST_JUDE_LEISH: Cytotoxicity at 2uM final concentration against transgenic Leishmania Mexicana promastigotes LmGT2 that are glucose transport deficient and complemented with the L. Mexicana glucose transporter 2. Activity is measured by DNA content using SYBR green in vitro.

Chain of Solute carrier family 2, facilitated glucose transporter member 1 (Homo sapiens) (P11166 whole entry): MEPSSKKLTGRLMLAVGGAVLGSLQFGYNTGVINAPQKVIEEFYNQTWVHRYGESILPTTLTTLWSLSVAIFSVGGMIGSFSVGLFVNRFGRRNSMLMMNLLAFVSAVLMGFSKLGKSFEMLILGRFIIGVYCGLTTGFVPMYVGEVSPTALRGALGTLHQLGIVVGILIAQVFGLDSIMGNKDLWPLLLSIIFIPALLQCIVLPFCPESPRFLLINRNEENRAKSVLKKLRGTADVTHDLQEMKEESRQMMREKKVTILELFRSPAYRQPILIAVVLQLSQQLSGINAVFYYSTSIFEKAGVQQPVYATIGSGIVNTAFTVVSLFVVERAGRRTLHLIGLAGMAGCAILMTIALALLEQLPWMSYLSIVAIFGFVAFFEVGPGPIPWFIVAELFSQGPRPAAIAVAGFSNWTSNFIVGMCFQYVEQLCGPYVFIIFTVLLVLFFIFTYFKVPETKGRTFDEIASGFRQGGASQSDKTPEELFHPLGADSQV

On to `O=C(CNC1=NCCN1)Nc1ccc(NC(=O)Nc2ccc(NC(=O)CNC3=NCCN3)cc2)cc1`, for which the results for the inhibition in assay [1], in assay [2] and in assay [3] were 3.51%, 4.85% and 0.21%, respectively.

In the case of `Cc1noc(-c2ccccc2)c1CN1CCCC2(CC(C(=O)NCc3cccc(F)c3F)=NO2)C1` (stereo not given), the inhibition in assay [1] was 0.11%; in assay [2] it was -0.09%; in assay [3], -0.8%.

For the molecule `Cc1ccc2sc(N(CCCn3ccnc3)C(=O)c3ccco3)nc2c1C`, the inhibition in assay [1] amounted to 0.64%; in assay [2] it was 2.76%; in assay [3] it was 2.79%.

Turning to `CCCCC(O)c1cc(O)c2c(c1)OC(C)(C)CC2C1=CCN(Cc2ccc3ccccc3c2)CC1` (stereo not given), the inhibition in assay [1] was -0.53%; in assay [2], 1.5%; in assay [3] it was 0.64%.

Turning to `Cc1ccccc1N1CCN(c2ccc(C(=O)NC(C)C)cn2)CC1`, the inhibition in assay [1] is 0.52%; in assay [2], -0.59%; in assay [3], -1.79%.

Take `CC(C)c1ccc(O)cc1Nc1ccnc2ccc(C(F)(F)F)cc12`: the inhibition in assay [1] was 1.29%; in assay [2], -0.72%; in assay [3] it was -0.66%.

For `O=C(NCc1ccc(Cl)cc1)c1ccc(CN2CCCN(CC3CCCCC3)CC2)cc1`, the inhibition in assay [1] was found to be 4.46%; in assay [2] it was 5.73%; in assay [3], 5.25%.

With `CCN(CC)CCCNC(=O)/C(=C/C=C/c1cc2cc(Cl)c(Cl)cc2[nH]1)OC`, the figures for the inhibition in assay [1], in assay [2] and in assay [3] were 7.56%, 11.3% and 7.84%, respectively.

Regarding `N=c1n(CCN2CCCC2)c2ccccc2n1CC(O)c1ccc(Cl)c(Cl)c1` (stereo not given), the inhibition in assay [1] was determined as 1.98%; in assay [2] it was 1.57%; in assay [3], 9.08%.

`CCCCCN1CCCC1CNS(=O)(=O)c1cccc(C(=O)Nc2cccc(C#N)c2)c1` (stereo not given): the results for the inhibition in assay [1], in assay [2] and in assay [3] were 2.62%, 4.82% and 3.88%, respectively.

As to `CC(C)COc1ccc(Cl)cc1Cc1ccc(-c2nc3ccc(F)cc3[nH]2)o1`, the results for the inhibition in assay [1], in assay [2] and in assay [3] were 1.83%, 0.95% and -0.47%, respectively.

As for `O=C(NCCCCN1CCC(O)(c2ccc(Cl)cc2)CC1)c1ccc(Br)cc1`, the inhibition in assay [1] came out at 4.03%; in assay [2] it was 2.65%; in assay [3], 4.04%.

For the molecule `COc1cc(C(F)(F)F)cc2[nH]c(CNCCCNc3nc4ccccc4[nH]3)cc12`, the inhibition in assay [1] came to 4.4%; in assay [2], 6.5%; in assay [3], 5.01%.

`CN1CCN(c2ccc3[nH]c(-c4ccc(Cc5cc(Cl)ccc5OCc5ccccc5)o4)nc3c2)CC1`: the figures for the inhibition in assay [1], in assay [2] and in assay [3] were 1%, 2.32% and 2.2%, respectively.

Turning to `O=C(c1cccc(-c2noc(C(F)(F)F)n2)c1)N1CCN(C(=O)c2ccc3cc[nH]c3c2)CC1`, the inhibition in assay [1] is -0.84%; in assay [2], -0.23%; in assay [3] it was -1.68%.

With `COCCNC(=O)C1CCN(C(c2ccc(Cl)cc2)c2ccc(Cl)cc2)CC1`, the inhibition in assay [1] came out at 7.23%; in assay [2], 6.03%; in assay [3], 9.02%.

For the molecule `CC(C)(C)OC(=O)/C=C(\C(=O)OCc1ccc([N+](=O)[O-])cc1)c1csc(NC(c2ccccc2)(c2ccccc2)c2ccccc2)n1`, the inhibition in assay [1] turned out to be 4.04%; in assay [2], 4.55%; in assay [3], 3.64%.

For `CC(C)(CN)c1nc(-c2ccc(Cl)c(O)c2)c(-c2ccnc(N)n2)[nH]1`, the inhibition in assay [1] was -0.87%; in assay [2], -0.81%; in assay [3], -1.58%.

As for `COc1cccc(Nc2nc(NCCO)c3ccccc3n2)c1`, the inhibition was determined as 14.8% in assay [1], 15% in assay [2] and 5.17% in assay [3].

On to `Cc1ccc(-c2cnc(N)c3cc(-c4ccnc(N)n4)ccc23)cc1`, for which the figures for the inhibition in assay [1], in assay [2] and in assay [3] were -0.17%, -2.15% and -1.88%, respectively.

Turning to `O=C(/C=C/c1ccc(Cl)c(Cl)c1)NCCCCCN1CCCN(C(=O)Nc2cc(F)cc(F)c2)CC1`, the figures for the inhibition in assay [1], in assay [2] and in assay [3] were 9.22%, 8.04% and 8.86%, respectively.

In the case of `COc1cccc2cc(C(=O)N[C@@H](CC(C)C)C(=O)N[C@H](C=NNC(=O)OC(C)(C)C)CC(C)C)oc12`, the inhibition was found to be 2.6% in assay [1], 1.47% in assay [2] and 0.48% in assay [3].

For the molecule `CCc1cc(Br)c2c(c1)C(NCCCNc1cc(=O)c3ccccc3[nH]1)CCN2` (stereo not given), the inhibition turned out to be 3.82% in assay [1], 2.76% in assay [2] and 5.63% in assay [3].

With `N=C(N)c1cc(Cl)cc(NC(=O)Nc2cc(Cl)cc(C(=N)N)c2)c1`, the inhibition was determined as 2.37% in assay [1], 1.25% in assay [2] and 1.53% in assay [3].

Regarding `CN1CCc2cc(CN3CC4(C)CC3CC(C)(C)C4)c(O)cc2C(c2ccccc2)C1` (stereo not given), the inhibition in assay [1] is 0.04%; in assay [2] it was -0.55%; in assay [3], -0.09%.

Turning to `O=c1cc(NCCCNCc2cccc(OC(F)(F)F)c2)[nH]c2ccccc12`, the inhibition was 2.97% in assay [1], -3.41% in assay [2] and 4.57% in assay [3].

For the molecule `Clc1ccc(C=NNc2ccnc3cc(Cl)ccc23)cc1`, the inhibition in assay [1] was 0.42%; in assay [2], 0.11%; in assay [3] it was -0.42%.

Regarding `CC(C)N1CCC(N(Cc2ccc(-c3ccc(C(F)(F)F)cc3)cc2)C(=O)Cn2c(SCc3cccc(F)c3F)cc(=O)c3ccccc32)CC1`, the inhibition was -0.18% in assay [1], 1.73% in assay [2] and 0.55% in assay [3].

As for `O=C(Nc1ccc(OC2CCN(Cc3ccc(F)cc3)CC2)c(Cl)c1)c1ccsc1`, the inhibition in assay [1] is -1.74%; in assay [2], 2.64%; in assay [3], 1.51%.

As for `CCC(O)c1ccc(Br)cc1NC(=O)c1cccc(Cl)c1` (stereo not given), the inhibition in assay [1] is -1.21%; in assay [2], 1.01%; in assay [3], -0.55%.

On to `O=c1cc(-c2ccc3ccccc3c2)[nH]c2ccccc12`, for which the inhibition in assay [1] was 2.83%; in assay [2] it was 2.68%; in assay [3], 2.23%.

In the case of `COc1ccc(NC(=O)Nc2cccc(-c3cccc(-c4nc5ccccc5[nH]4)c3)c2)cc1`, the figures for the inhibition in assay [1], in assay [2] and in assay [3] were -1.96%, -0.16% and -1.98%, respectively.

For the molecule `COc1ccc(NC(=O)Nc2cccc(-c3cccc(-c4nc5cc(F)ccc5[nH]4)c3)c2)cc1`, the figures for the inhibition in assay [1], in assay [2] and in assay [3] were 1.35%, 1.38% and 0.62%, respectively.

Consider `COc1ccc2nc(-c3cc(-c4ccc(NC(C)=O)cc4)cnc3N)[nH]c2c1`, for which the inhibition in assay [1] was 3.72%; in assay [2] it was 4.61%; in assay [3], 2.87%.

For `COc1ccc(NS(=O)(=O)c2cc(NC(=O)Cn3ccccc3=O)ccc2N2CCCCC2)cc1`, the inhibition was 2.57% in assay [1], 3.46% in assay [2] and -7.28% in assay [3].

Values taken from ChEMBL document CHEMBL3433997, “St. Jude Leishmania screening dataset” (2016).
